Measurements taken from PMC4336329 (PLoS ONE, 2015).
The campaign covered roughly 310,000 compounds. About 14,000 (4.5%) showed an effect of 50% or more. The effect is printed as a negative number. For the sample, strong results were picked, then their nearest neighbours and some compounds at random.

Each compound was assayed against human ether-à-go-go-related gene (hERG) potassium channel (human, UniProt Q12809) (assay: primary screen, population patch clamp on CHO cells stably expressing hERG; higher = less effect of the substance).
Chain of human ether-à-go-go-related gene (hERG) potassium channel (Q12809 whole entry, looked up): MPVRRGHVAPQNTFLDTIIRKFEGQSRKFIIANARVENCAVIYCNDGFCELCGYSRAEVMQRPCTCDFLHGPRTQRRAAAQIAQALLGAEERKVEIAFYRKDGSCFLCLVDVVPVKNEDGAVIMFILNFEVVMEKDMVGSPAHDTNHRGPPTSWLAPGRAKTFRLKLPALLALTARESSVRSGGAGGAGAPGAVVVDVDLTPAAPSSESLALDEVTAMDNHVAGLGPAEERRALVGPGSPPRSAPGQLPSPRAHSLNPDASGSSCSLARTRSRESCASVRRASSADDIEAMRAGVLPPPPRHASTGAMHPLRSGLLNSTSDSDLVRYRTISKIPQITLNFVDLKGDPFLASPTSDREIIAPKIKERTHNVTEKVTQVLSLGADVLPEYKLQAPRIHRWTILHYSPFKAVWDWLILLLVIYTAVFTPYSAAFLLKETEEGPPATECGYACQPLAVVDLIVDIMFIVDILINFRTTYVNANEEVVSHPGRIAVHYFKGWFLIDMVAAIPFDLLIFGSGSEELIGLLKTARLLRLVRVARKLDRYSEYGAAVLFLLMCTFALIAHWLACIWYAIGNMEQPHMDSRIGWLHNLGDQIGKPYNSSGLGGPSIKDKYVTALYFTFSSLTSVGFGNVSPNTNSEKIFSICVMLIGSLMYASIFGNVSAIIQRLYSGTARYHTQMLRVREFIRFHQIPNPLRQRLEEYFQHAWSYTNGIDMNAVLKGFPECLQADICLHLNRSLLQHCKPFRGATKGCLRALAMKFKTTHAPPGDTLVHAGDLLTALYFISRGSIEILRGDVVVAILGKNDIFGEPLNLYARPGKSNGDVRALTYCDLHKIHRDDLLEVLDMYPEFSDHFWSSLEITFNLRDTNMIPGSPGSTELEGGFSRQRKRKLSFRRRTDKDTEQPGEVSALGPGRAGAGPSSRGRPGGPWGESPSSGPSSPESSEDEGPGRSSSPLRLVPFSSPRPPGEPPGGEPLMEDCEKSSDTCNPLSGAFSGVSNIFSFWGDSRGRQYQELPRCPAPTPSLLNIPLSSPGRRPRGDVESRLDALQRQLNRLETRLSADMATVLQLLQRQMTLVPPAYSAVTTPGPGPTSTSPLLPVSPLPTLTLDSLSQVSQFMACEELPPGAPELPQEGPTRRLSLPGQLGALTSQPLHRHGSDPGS
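Note: peak tail current of the secondary pulse compared with the same well before compound.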

Compound | hERG current change (%, negative = inhibition) at 10uM [%]
CC(C)CC(C(=O)NC1CCCC1)N(Cc1ccc2c(c1)OCO2)C(=O)c1snc(C(N)=O)c1N (stereo not drawn) | -20.4
CCN(CC)CCCNC(=O)c1nn(-c2ccc(OC)cc2OC)c(=O)c2ccccc12 | -0.745
[N-]=[N+]=NC[C@H](Cc1ccccc1)N1CC[C@@H](NC(=O)OCc2ccccc2)CCC1=O | -52.5
O=C(NC1CCN(C(=S)Nc2ccccc2Cl)CC1)C1CCCCC1 | 14
Cc1c(C(=O)OCC(=O)N(C)CC(=O)Nc2ccc(F)cc2)oc2ccccc12 | 14.3
COc1ccc(/C=N/NC(=O)CNC(=O)C2COc3ccccc3O2)cc1OC (stereo not drawn) | -15.7
CS(=O)(=O)N(CC(=O)NCCSCc1ccccc1Cl)c1ccccc1F | -35.4
COc1ccc(S(=O)(=O)N(C)c2ccc(C(=O)Nc3ccccc3C(=O)N3CCOCC3)cc2)cc1 | -6.94
COc1ccc2nc(NC(=O)C3CCN(S(=O)(=O)c4cccc5nsnc45)CC3)sc2c1 | 0.473
CCOc1cc(N2CCOCC2)c(OCC)cc1NC(=O)CN1C(=O)C2CC=CCC2C1=O (stereo not drawn) | -8.84
O=C(Nc1ccccc1)c1ccc(CN2CCC(Cc3ccccc3)CC2)cc1 | 14.7
O=C(COC(=O)c1cccnc1Cl)c1ccccc1 | -4.84
CCCN(CCC)CCCNC(=S)Nc1ccc2nc(N3CCCC3)cc(C)c2c1 | -60.4
COc1ccc(-c2nnc(SCC(=O)Nc3sc4c(c3C#N)CCCC4)n2-c2ccccc2)cc1 | 15.4
COc1ccc(C(=O)CSc2ccc(-c3ccco3)nn2)cc1 | -78.1
O=C(COC(=O)c1cccnc1Cl)Nc1cc(S(=O)(=O)N2CCCCC2)ccc1Cl | -18.9
Cc1cccc(NC(=O)CSc2nnc(Cn3cnc4ccccc43)o2)c1 | -9.07
Cc1ccc(S(=O)(=O)N2CCCCCC2)cc1C(=O)NCc1ccccn1 | -14.8
O=C(Nc1ccccc1)OC1C2CCC1C(N1CCCCC1)CC2 (stereo not drawn) | -37.5
COc1ccc(NC(=S)NCCN2CCOCC2)cc1 | 21.7
Cc1nc2ncnn2c(C)c1CCC(=O)N1CCc2ccccc2C1 | -63.4
C/C(=N\OC(=O)Nc1ccccc1)c1ccc(C)cc1 | -15.9
O=C(CN1CCN(S(=O)(=O)c2ccc(F)cc2)CC1)Nc1cccc(C(F)(F)F)c1 | -55.5

Compound | hERG current change (%, negative = inhibition) at 10uM [%]
Cc1cccc(-c2cc(C(=O)NCc3ccccn3)c3ccccc3n2)c1 | -18
Cc1cccc(OCc2nnc(SCC(=O)O)n2Cc2ccccc2)c1 | 28.1
O=C1/C(=C\c2ccc(Br)o2)SC(=Nc2ccccc2)N1c1ccccc1 | -10.1
COc1ccc(CNCc2ccncc2)c(OC)c1.Cl | -0.685
Cc1ccccc1N1CCN(C2CCCN(C(=O)c3ccc(Cl)s3)C2)CC1 (stereo not drawn) | -46.8
Cc1ccc(-c2nc(C#N)c(NCCN3CCCCC3)o2)cc1 | -55.8
Cc1sc2ncnc(SCC(=O)Nc3ccc(CN4CCCC4)cc3)c2c1C | -72.6
COC(=O)c1ccc(CSc2ccc3nnc(-c4ccccc4)n3n2)o1 | -53.5
Cc1cccc(CN2CCC(CNC(=O)CSc3cc(=O)n(C)c4cc(Cl)ccc34)CC2)c1 | -69.7
CC(=O)c1cccc(Nc2cc(C)nc3c(C)cccc23)c1.Cl | -72.8
COc1ccc(N2CC(C(=O)Nc3ccccc3C(=O)NCc3ccco3)CC2=O)cc1 (stereo not drawn) | -42
CCCN1CCN(CC(O)COC(c2ccc(OC)cc2)c2ccc(OC)cc2)CC1.O=C(O)C(=O)O (stereo not drawn) | -30.2
C=CCn1c(Cc2cccs2)nnc1SCC(=O)Nc1cc(OC)cc(OC)c1 | -27.8
O=C(COc1ccc(Cl)cc1)N(Cc1ccc(F)cc1)C1CCS(=O)(=O)C1 (stereo not drawn) | -63.3
CCN(CCCNC(=O)C1CCN(S(=O)(=O)c2cccc3nonc23)CC1)Cc1ccccc1 | -57.2
Cc1ccc(C(C)C)c(OCCN(C)C)c1.O=C(O)C(=O)O | -5.47
CCOC(=O)N1CCN(C(=O)C2CCN(S(=O)(=O)c3ccc(Cl)cc3)CC2)CC1 | -48.7
CCCCn1c(O)c(C(C)=NC(C)c2ccccc2)c(=O)[nH]c1=O (stereo not drawn) | -22.3
Cc1cc2ncn(CC(C)C)c2cc1C | -3.79
O=[N+]([O-])c1ccc(-c2nc3ccc([N+](=O)[O-])cc3[nH]2)cc1 | -27.9
Cc1[nH]n(-c2ccccc2)c(=O)c1/C=N/NC(=O)c1ccccc1F | 2.32
Cc1nc(-c2ccccc2)sc1C(=O)CSc1ccc(F)cc1 | -7.92
O=C(O)CN1C(=O)CSc2ccccc21 | -30.6

Compound | hERG current change (%, negative = inhibition) at 10uM [%]
COc1cccc(CC(=O)Nc2cc(S(=O)(=O)N3CCCCC3)ccc2C)c1 | -15.9
O=C(CCc1nnc2n(Cc3ccc(Cl)cc3)c(=O)c3ccccc3n12)N1CCN(c2ccccn2)CC1 | -57
Cl.O=C(CCN1CCOCC1)Nc1ccc(Cl)cc1 | 6.33
Cc1ccc(-c2nc(Nc3cccc(O)c3)c3ccccc3n2)cc1 | 11.9
Cc1ccc(C(=O)NC2CCCC(C)C2C)cc1S(=O)(=O)N1CCCCC1 (stereo not drawn) | -20.6
CCOc1cccc(CN2CCCC(C(=O)Nc3cccc(-n4cccn4)c3)C2)c1 (stereo not drawn) | -56.3
NS(=O)(=O)c1ccc(NC(=O)COC(=O)c2ccc3c(c2)OCCO3)cc1 | 24
CCN(CC)CCCN=Cc1c(O)n(Cc2ccccc2)c(=O)c2ccccc12 | -76.7
CCn1c(SCc2nc3ccccc3s2)nnc1-c1ccccc1 | -11
CC(=O)Nc1ccc(N(C(=O)CNC(=O)c2cccs2)C(C(=O)NCC2CCCO2)c2ccccc2)cc1 (stereo not drawn) | 13.2
Cc1cccc(NC(=O)CCc2c(C)nn(-c3ccc(N4CCOCC4)nn3)c2C)c1 | 3.98
c1ccc(CCn2nnnc2C(c2cccnc2)N2CCN(c3ccccc3)CC2)cc1 (stereo not drawn) | -47.6
COC(=O)c1ccccc1NC(=O)c1cccs1 | 1.38
CC1CC(C)CN(C/C=C/c2ccccc2[N+](=O)[O-])C1 (stereo not drawn) | -55.9
CCOc1ccc(OCC(=O)Nc2nccs2)cc1 | 19.8
COc1cc2cc(CN(CCO)S(=O)(=O)c3ccccc3Cl)c(=O)[nH]c2cc1OC | 0.98
CN1CCc2c1nc1ccccc1c2NC(=O)CN1CCCC1 | -1.61
COc1ccc(CNC(=O)C2CCN(S(=O)(=O)c3ccc4c(c3)NC(=O)CO4)CC2)cc1 | 16.7
O=C1CN(C(=O)COC(=O)Cc2ccsc2)c2ccccc2N1 | -4.05
CCN1CCN(CCCNC(=O)c2ccc(NC(=O)C3=C(C)OCCS3)cc2)CC1 | 17.6
Cc1ccc(C)c(C(=O)COC(=O)Cn2[nH]c(=O)c3ccccc3c2=O)c1 | 5.51
CSc1ccc(CN2CCC(CO)(Cc3ccc(Cl)cc3)CC2)cc1 | -81.3
CCc1cc(C(=O)NNC(=O)CCN2CCN(c3ccccc3)CC2)sc1C | 11.8

Compound | hERG current change (%, negative = inhibition) at 10uM [%]
COc1ccc(S(=O)(=O)CCC(=O)Nc2c(C)cccc2C)cc1 | 23
Clc1ccc(N2CCN(/N=C/c3cccnc3)CC2)cc1 | -1.21
CC1(C)Cc2c(sc3c2C(=O)N(c2ccccc2)C2=NCCCN23)CO1 | 3.7
Cc1csc(NC(=O)CCCNC(=O)c2ccc(Cl)cc2)n1 | -23.6
COc1ccc(-c2nn3c(-c4ccccn4)nnc3s2)cc1OC | 10.6
O=C(COC(=O)c1cccc(-n2cnnn2)c1)c1ccc(F)cc1 | -0.561
O=C(NCCCN1CCN(Cc2ccccc2)CC1)C1CCN(c2nnc(-n3cccc3)s2)CC1 | -48.5
O=C(c1ccc(S(=O)(=O)N2CCOCC2)cc1)N1CCN(c2ccc(F)cc2)CC1 | -5.3
Cc1ccc2nc(NC(=O)Cn3nc(C)c([N+](=O)[O-])c3C)sc2c1 | -23.5
O=C1CCCN1CCCNS(=O)(=O)c1ccc(F)cc1F | 8.77
N#Cc1c(SCC(=O)Nc2nc3ccccc3s2)sc2c(O)cc(=O)[nH]c12 | 20.7
CC(C)(C)C(=O)Nc1sc2c(c1C#N)CCCCC2 | 2.28
Cc1ccnc2nc(C(=O)OCC(=O)Nc3ccc4c(c3)OC(F)(F)O4)nn12 | -49.1
Cc1cc(SCC(=O)NCCN2C(=O)CSC2=O)nc2c(C)cccc12 | 0.207
CCN1CCN(Cc2ccc(NC(=O)c3ccc(C)c(NC(=O)N4CCNC4=O)c3)cc2C(F)(F)F)CC1 | 1.09
COc1ccc(C(=O)NN/C(C)=C/C(=O)c2ccccc2)cc1 | 4.41
COc1ccccc1Nc1nc2ccccc2n1C | -3.73
Cn1c(NC(=O)C[n+]2cc(-c3ccc(F)cc3)n3c2CCC3)cc(=O)n(C)c1=O.[Cl-] | 1.04
CC(C)=CC(=O)N1CC[C@@H](N2CCN(c3ccccc3F)CC2)[C@H](O)C1 | 1.23
CN(Cc1nc2ccccc2[nH]1)Cc1nc(CC2CC2)no1 | -14.5
CCOC(=O)C1CCCN(c2c(N3CCOCC3)c(=O)c2=O)C1 (stereo not drawn) | -0.407
